Test results as given in PubChem BioAssay (NCI).
The panel holds about 83,000 compounds, 20% with a hit somewhere; the sample as a whole holds those more often.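 Step 1: grow cells in 96-well plates. Step 2: add test compound at a single concentration. Step 3: incubate 48 h. Step 4: record percent growth.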 A number with no mark means an inactive call. Activity calls are given as the source filed them.

These molecules were tested on MCF7 breast (assay: NCI-60 one-dose screen, 48 h (100 = growth as untreated, 0 = no growth, -100 = all killed)). Settings: 10 µM unless noted.
Experimental: Growth inhibition of the MCF7 human tumor cell line is measured as a screen for anti-cancer activity. Cells are grown in 96 well plates and exposed to the test compound for 48 hours. Compounds are tested at a single concentration, which is 10^-5 M for most compounds. The reported endpoint is percent growth (GI% or GIPRCNT), where numbers from 0 - 100% represent growth inhibition, and numbers from -100% - 0 represent cell death. For example, a value of 40 represents 60% growth inhibition. A value of 0 means no net growth occurred over the course of the experiment. A value of -40 indicates 40% of cells at the beginning of the experiment died by the end of the experiment. A value of -100 means all cells are dead at the end of the experiment.
NCI-60 Human Tumor Cell Lines Screen was performed using the standard one-dose NCI protocol, which is described in more detail at https://dtp.cancer.gov/discovery_development/nci-60/default.htm.
Compounds with GIPRCNT values below 10 were considered active. Activity score was based on GIPRCNT using the following formula: […]
Score is 0 for GIPRCNT values of 100 or above, 50 for GIPRCNT values of 0, and 100 for GIPRCNT values of -100.

| SMILES | growth |
| --- | --- |
| CC(=O)OC[Si](C)(C)c1ccccc1 | 107% |
| COc1ccc(/C=C2\C(=O)N(C(=O)c3csc(NC(C)=O)n3)N=C2C)cc1 | 88.4% |
| COc1ccc(OC)c(C(=O)c2oc3ccc(Br)cc3c2N)c1 | 15.5% |
| O=C(CNC(=O)c1cccc2ccccc12)Nc1ccccc1Oc1ccccc1 | 11.3% |
| Cc1ccc(C2=NN(c3ccc(S(=O)(=O)NC(=O)NCc4ccccc4)cc3)C(c3ccc(N(C)C)cc3)C2)c(C)c1 (stereo not given) | 28.9% |
| O=c1[nH]c2ccccc2cc1-c1nnc(Cc2ccccc2)o1 | 20.5% |
| NC(=O)c1c(NC(=O)c2ccc(OCC3CCCO3)cc2)sc2c1CCCC2 (stereo not given) | 101% |
| COc1cc(C2C3=C(COC3=O)Nc3c2ccc2c3CCCC2)cc2c1OCO2 (stereo not given) | 16.3% |
| COc1cc(OC)c(C(=O)/C=C/c2ccc(C(F)(F)F)cc2)c(OC)c1 | 19.7% |
| CCN(Cc1ccc(CN(CC)C(=O)C(Br)Br)cc1)C(=O)C(Br)Br | 24.4% |
| O=C(Nc1cccc(C(F)(F)F)c1)Nc1ccc(OCc2nnc(-c3ccccc3)o2)c(F)c1 | 24.8% |
| O=C(c1c[nH]c2ccccc12)C(Sc1nc2ccccc2c(=O)[nH]1)c1ccccc1 (stereo not given) | 101% |
| CCC(C)NCC(=O)O (stereo not given) | 103% |
| O=C(CCCn1c2c(sc3ccccc32)c(=O)n2nnc(-c3ccccc3)c12)NCCc1cnc[nH]1 | -100% (active) |
| Cn1cc(C=O)c2ccccc21 | 99.3% |
| CCCCCCCCCCCCCCCCCCOc1cccc(CCOP(=O)(O)OCC[N+](C)(C)C)c1 | 88.8% |
| COC(=O)CCCCN=Cc1c(O)c(O)c(C(C)C)c2cc(C)c(-c3c(C)cc4c(C(C)C)c(O)c(O)c(C=NCCCCC(=O)OC)c4c3O)c(O)c12 | 9.71% (active) |
| CCc1c(C(=O)Nc2ccc3ccccc3c2)[nH]c(C)c1C(C)=O | 84.6% |
| COc1cc(C(=O)N2CCN(C(=O)c3ccco3)CC2)c(N)cc1OCc1ccccc1 | 93.1% |
| CC1=CNNc2c3ncnc-3ncn21 | 111% |

| SMILES | growth |
| --- | --- |
| CCn1cc(C(=O)O)c(=O)c2cc(F)c(N3CCN(S(=O)(=O)c4ccc(OC)c(OC)c4)CC3)cc21 | 100% |
| CCSc1nnc(NC(=O)Cc2ccc(Cl)cc2)s1 | 101% |
| O=C(/C=C/CN1CCOCC1)Nc1cc2c(Nc3cccc(Cl)c3F)ncnc2cc1OCCOC(F)F | 65.5% |
| CCCCNC(=O)NS(=O)(=O)c1ccc(N2N=C(c3ccc(C)cc3C)CC2c2ccc(OC)cc2)cc1 (stereo not given) | 48.7% |
| O=S(=O)(NCCNc1cc(-c2cn(-c3ccccc3)nc2-c2ccccc2)ccn1)c1cccc2ccccc12 | 28.2% |
| CCN(C(=O)c1cc2ncccc2[nH]1)[C@H]1CCC[C@@H](NCc2cccc(F)c2)C1 | 95.7% |
| COc1ccc(Cn2cc(COc3cc(/C=C/C(=O)c4cc(OC)c(OC)c(OC)c4)ccc3OC)nn2)cc1 | 21.3% |
| CCN(CC)CCCNc1nc(C)cc(Nc2ccc3nc(C)cc(N)c3c2)n1 | 92.8% |
| Nc1cccc2c1CN(C1CCC(=O)NC1=O)C2=O (stereo not given) | 94.5% |
| N#Cc1ncc(-c2ccc(F)c(F)c2F)c(NC2CCCCCC2)n1 | 83.5% |
| O=c1c2cccc3c(Nc4ccc(F)cc4)ccc(c32)c2nc3ccccc3n12 | 10.1% |
| COc1cc2nc(N3CCC[C@@H](NC4=CC(=O)c5ccccc5C4=O)C3)nc(N)c2cc1OC | -63.3% (active) |
| Cc1ccc2nc(-c3c(N)n[nH]c3CCCO)[nH]c(=O)c2c1 | 94.5% |
| Cc1cccc2cc(/C=C/C(=O)/C=C/c3ccc(Cl)cc3)c(=O)[nH]c12 | 9.87% (active) |
| COC(=O)CCCCCN=Cc1c(O)c(O)c(C(C)C)c2cc(C)c(-c3c(C)cc4c(C(C)C)c(O)c(O)c(C=NCCCCCC(=O)OC)c4c3O)c(O)c12 | 12.9% |
| CCNCc1ccncc1 | 96.6% |
| O=[N+]([O-])c1cc(S(=O)(=O)OCC2CO2)ccc1Cl (stereo not given) | 75.5% |
| CC1(C)OC2COC3(C(=O)O)OC(C)(C)OC3C2O1 (stereo not given) | 99.7% |
| NCCSC(c1ccccc1)(c1ccccc1)c1ccccc1 | 2.6% (active) |
| Nc1c(C(=O)Nc2ccccc2)sc2nc3c(cc12)CN(Cc1ccccc1)CC3 | 77.9% |
